# Data from patent US20060193821, “Aptamers to the human IL-12 cytokine family and their use as autoimmune disease therapeutics” (published 2006).
# Target: IL-12 (human, p35/p40 heterodimer) (Homo sapiens, UniProt P29459;P29460 SEQ:57-253,SEQ:23-328)
# Test: competition; fold specificity for IL-23 over IL-12; 250 nM IL-12, saturation re-analysis of competition data
# Settings: G4; XNA; deoxy A and G, 2'-OMe C and U
# Procedure: Several of the minimized constructs from the dRmY Selection 2 were also assayed in a competition format in which cold aptamer was titrated and competed away trace ³²P ATP labeled aptamer In the competition assay, the [IL-23] was held constant, the [trace labeled aptamer] was held constant, and the [unlabeled aptamer] was varied. The KD was calculated by fitting the following equation to the data: Fraction aptamer bound=amplitude*([aptamer]/(KD+[aptamer]))+background binding.
# The competitive binding data was re-analyzed in a saturation binding experiment where the concentration of ligand (aptamer) was varied and the concentration of receptor ([…]) was held constant and the [bound aptamer] was plotted versus the [total input aptamer].
# Chain of IL-12 (human, p35/p40 heterodimer) (P29459 23-219, chain 1 of 2): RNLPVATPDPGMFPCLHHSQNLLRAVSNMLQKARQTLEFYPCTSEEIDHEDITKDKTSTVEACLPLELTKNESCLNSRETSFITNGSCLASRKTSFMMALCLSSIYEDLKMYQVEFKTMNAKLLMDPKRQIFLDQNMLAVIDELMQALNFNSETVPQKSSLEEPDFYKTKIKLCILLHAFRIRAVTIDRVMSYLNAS
# Chain of IL-12 (human, p35/p40 heterodimer) (P29460 23-328, chain 2 of 2): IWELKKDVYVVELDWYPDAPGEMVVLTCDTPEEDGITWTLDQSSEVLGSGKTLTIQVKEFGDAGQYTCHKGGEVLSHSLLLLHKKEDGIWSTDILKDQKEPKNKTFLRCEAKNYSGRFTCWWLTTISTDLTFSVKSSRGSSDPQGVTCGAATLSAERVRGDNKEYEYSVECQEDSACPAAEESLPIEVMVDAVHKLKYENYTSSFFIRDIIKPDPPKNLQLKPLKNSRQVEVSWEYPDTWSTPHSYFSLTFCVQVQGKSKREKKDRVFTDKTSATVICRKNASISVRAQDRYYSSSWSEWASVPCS
row,Sequence,binding signal [fold]
1,ACAGGCAAGUAAUUGGGGAGUGCGGGCGGGGUGU,33
